From PubChem BioAssay (NCATS)
Inconclusive results are not listed. A call without a number means that no potency is given here. Active and inactive are the calls of the source. Unless noted, the call rests on the fitted dose curve; in most records, active means well fitted curve in the direction sought with a large enough effect; inconclusive means small, poorly fitted or top-dose-only effect, or another doubt; inactive means no such curve, though single readings can be large; an effect the other way counts as inactive or inconclusive.

How the values were obtained:
[1] = Cytotoxicity counterscreen for NFkB agonists and antagonists (AID 624476); further: potency means the concentration at half of the fitted maximal effect
[2] = qHTS Assay for Identification of Small Molecule Agonists for NFkB Signaling Pathway. (AID 624478)
Method in brief: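 NFkB-bla ME-180 cells carry a beta-lactamase reporter. They received compound plus TNF alpha at 10 pM final (its EC50) for 5 h at 37 C. Reporter activity was read as 460/530 nm emission ratio after 2 h LiveBLAzer substrate loading.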

[3] = qHTS Assay for Identification of Small Molecule Antagonists for NFkB Signaling Pathway. (AID 624479; calls by dose curve;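 further: pathway stimulated with TNF alpha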; further: potency means the concentration at half of the fitted maximal effect)
[4] = Cell Proliferation Assay against the TMD8 Cell Line (AID 651645); conditions: TMD8 DLBCL cell line proliferation/viability; at 46.1 µM (top of the series) unless noted;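 further: cells exposed to compound for 48 h before reading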
Method in brief: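 Cell viability of the ABC DLBCL line TMD8 is measured by CellTiter-Glo luminescence following a 48-hour incubation with compound. Percent activity uses DMSO as 100% and 9.2 uM bortezomib (final) as 0%.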

[5] = Cell Proliferation Assay against the HBL1 Cell Line (AID 651646); conditions: HBL1 DLBCL cells; at 46.1 µM (top of the series) unless noted;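 further: cells exposed to compound for 48 h before reading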
Method in brief: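 Luminescent ATP read-out (CellTiter-Glo) after 48 h compound exposure of HBL1 cells at 37 °C; percent activity was scaled between DMSO as 100% and 9.2 uM bortezomib (final) as 0%.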

[6] = Cell Proliferation Assay against the TMD8 Cell Line (Caspase readout at 8 hrs) (AID 651713)
Method in brief: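 TMD8 cells in RPMI plus 5% FBS were treated with compound for 8 h at 37C. Caspase 3/7 activation was read by Caspase-Glo luminescence. Percent activity was scaled from DMSO (0%) to 9.2 uM bortezomib final (100%).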

[7] = molecular target: Tyrosine-protein kinase Yes (Homo sapiens) (UniProt P07947); assay: qHTS for small molecule inhibitors of Yes1 kinase: Primary Screen (AID 686947); further: nearly all actives have a fitted effect of over 60% in size
Method in brief: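 Yes1 (4 nM) preincubated 20 min with compound, then 60 min room-temperature reaction with 0.1 mM ATP and 0.3 mg/mL poly(E4Y) in pH 7.5 Tris, 10 mM MgCl2. ADP measured by ADP-Glo luminescence, normalised to enzyme/no-enzyme controls.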

[8] = Cell Proliferation Assay against the TMD8 Cell Line (Caspase readout at 16 hrs) (AID 651712)
Method in brief: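 Apoptotic response of TMD8 cells was judged from caspase 3/7 activation following a 16 hour compound incubation at 37 °C. Luminescent signal was converted to percent activity, with DMSO set as 0% and 9.2 uM final bortezomib as 100%.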

Sequence of Tyrosine-protein kinase Yes (Homo sapiens) (P07947 whole entry, looked up): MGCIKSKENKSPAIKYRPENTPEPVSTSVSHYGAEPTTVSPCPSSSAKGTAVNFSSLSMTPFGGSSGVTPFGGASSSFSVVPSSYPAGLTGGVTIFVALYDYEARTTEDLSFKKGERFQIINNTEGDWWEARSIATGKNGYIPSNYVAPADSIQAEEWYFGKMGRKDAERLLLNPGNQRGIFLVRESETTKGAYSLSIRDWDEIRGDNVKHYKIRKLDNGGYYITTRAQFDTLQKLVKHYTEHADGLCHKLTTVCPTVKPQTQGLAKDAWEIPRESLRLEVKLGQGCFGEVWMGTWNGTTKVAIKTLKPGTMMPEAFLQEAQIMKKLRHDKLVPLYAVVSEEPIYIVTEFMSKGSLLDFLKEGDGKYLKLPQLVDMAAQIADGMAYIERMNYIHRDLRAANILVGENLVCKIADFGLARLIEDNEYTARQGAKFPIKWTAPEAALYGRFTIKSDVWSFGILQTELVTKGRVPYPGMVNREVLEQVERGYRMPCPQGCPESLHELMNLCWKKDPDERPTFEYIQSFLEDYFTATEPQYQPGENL

## Cn1cnc2c(F)c(Nc3ccc(Br)cc3Cl)c(C(=O)NOCCO)cc21
[1]
  Potency: inactive
[2]
  outcome: inactive
[3]
  Potency: inactive
[4]
  viability (% of control): 79.9%
[5]
  viability, percent of control: 76.1%
[6]
  Potency: inactive

## CCC(=O)N[C@H]1CC[C@H](C(=O)N(C)c2ccc(-c3nc4ccccc4o3)cc2)C1
[1]
  Potency: inactive
[2]
  outcome: inactive
[3]
  Potency: inactive
[4]
  viability (% of control): 77.3%
[5]
  viability, percent of control: 74.7%
[6]
  Potency: inactive

## CCc1cc(Nc2nccc(-c3c(-c4ccc(OC)c(C(=O)Nc5c(F)cccc5F)c4)nc4ccccn34)n2)c(OC)cc1N1CCC(N2CCN(S(C)(=O)=O)CC2)CC1
[1]
  Potency: inactive
[2]
  outcome: inactive
[3]
  Potency: inactive
[4]
  viability (% of control): 78.7%
[5]
  viability, percent of control: 87.3%
[6]
  Potency: inactive

## CN(C(=O)c1ccc(F)cc1C(F)(F)F)C1CCN(c2nnc(-c3ccnn3C)c3ccccc23)CC1
[1]
  Potency: inactive
[2]
  outcome: inactive
[3]
  Potency: inactive
[4]
  viability (% of control): 70.8%
[5]
  viability, percent of control: 65.3%
[6]
  Potency: inactive

## CCN(c1ccccc1)c1cc(NC)[n+](C)c(C)n1
[1]
  Potency: inactive
[2]
  outcome: inactive
[3]
  Potency: inactive
[4]
  viability (% of control): 99.5%
[5]
  viability, percent of control: 87.8%
[6]
  Potency: inactive
[7]
  Potency: inactive

## CCn1c(-c2nonc2N)nc2cnc(Oc3cccc(NC(=O)c4ccc(OCCN5CCOCC5)cc4)c3)cc21
[1]
  Potency: inactive
[2]
  outcome: inactive
[3]
  Potency: 4.73 µM (active)
[4]
  viability (% of control): 19.6%
[5]
  viability, percent of control: 36.3%
[6]
  Potency: inactive
[7]
  Potency: inactive

## CCN(CC)CCCC(C)Nc1nc(C)cc(Nc2ccc3nc(C)cc(N)c3c2)n1 (configuration not stated)
[1]
  Potency: inactive
[2]
  outcome: inactive
[3]
  Potency: inactive
[4]
  viability (% of control): 65.5%
[5]
  viability, percent of control: 67.9%
[6]
  Potency: inactive

## CN[C@@H](C)C(=O)N[C@H]1CCCC[C@H]2CC[C@@H](C(=O)N[C@@H](c3ccccc3)c3cn(CCCCc4ccc(CCCCn5cc([C@@H](NC(=O)[C@@H]6CC[C@@H]7CCCC[C@H](NC(=O)[C@H](C)NC)C(=O)N76)c6ccccc6)nn5)cc4)nn3)N2C1=O
[1]
  Potency: inactive
[2]
  outcome: inactive
[3]
  Potency: inactive
[4]
  viability (% of control): 7.59%
[5]
  viability, percent of control: 15.5%
[8]
  Potency: inactive
[7]
  Potency: inactive

## NC(=O)C1CCCc2c1[nH]c1ccc(Cl)cc21 (configuration not stated)
[1]
  Potency: inactive
[2]
  outcome: inactive
[3]
  Potency: inactive
[4]
  viability (% of control): 94.1%
[5]
  viability, percent of control: 73.1%
[6]
  Potency: inactive

## COc1nc(-c2ccc3c(c2)OCO3)n(-c2ccc(NC(=O)CSc3ccccc3)cc2)n1
[1]
  Potency: inactive
[2]
  outcome: inactive
[3]
  Potency: inactive
[4]
  viability (% of control): 60.1%
[5]
  viability, percent of control: 68.5%
[6]
  Potency: inactive
[7]
  Potency: inactive

## CC(C)c1onc(-c2c(Cl)cccc2Cl)c1COc1ccc(/C=C/c2cccc(C(=O)O)c2)c(Cl)c1
[1]
  Potency: 11.8 µM (active)
[2]
  outcome: inactive
[3]
  Potency: 21.1 µM (active)
[4]
  viability (% of control): 89.6%
[5]
  viability, percent of control: 75.2%
[6]
  Potency: inactive

## CC(c1cc2ccccc2s1)N(O)C(N)=O (configuration not stated)
[1]
  Potency: inactive
[2]
  outcome: inactive
[3]
  Potency: inactive
[4]
  viability (% of control): 92.3% [at 92.2 µM]
[5]
  viability, percent of control: 96.2% [at 92.2 µM]
[8]
  Potency: inactive
[7]
  Potency: inactive
